Results taken from PubChem BioAssay.
Entries with a potency or affinity are not part of this list. Inconclusive results are not listed. Activity calls are given as the source filed them. No rule for the calls is given here.

Assay: IGROV1 cell killing – plate reader, dry powder samples, PAX8 inhibitor project, dose response (AID 743043);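 also: more negative means fewer viable cells or more cytotoxicity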
Conditions: IGROV1 ovarian cancer cell cytotoxicity; series mostly up to 35 µM; activity change, negative = cytotoxicity: at the top concentration

Structure (SMILES) | activity change, negative = cytotoxicity
COc1ccc(S(=O)(=O)Nc2ccc3c(c2)C(=O)N([C@@H](C)CO)C[C@H](C)[C@@H](CN(C)C(=O)Nc2ccc(F)cc2)OCCCC[C@H](C)O3)cc1 | -1.35% (inactive)
C[C@@H]1CCCCO[C@H](CN(C)S(=O)(=O)c2ccc(F)cc2)[C@H](C)CN([C@@H](C)CO)C(=O)c2cc(NS(=O)(=O)c3ccc(Cl)cc3)ccc2O1 | -5.69% (inactive)
CCCC#Cc1ccc([C@@H]2[C@@H](C#N)N(C(=O)C3CCCCC3)[C@H]2CO)cc1 | -15.9% (inactive)
C[C@@H]1CN([C@@H](C)CO)S(=O)(=O)c2ccc(C#Cc3ccncc3)cc2O[C@H]1CN(C)C(=O)Nc1ccc2c(c1)OCO2 | -9.82% (inactive)
COc1ccccc1C#Cc1ccc2c(c1)O[C@@H](CN(C)Cc1ccncc1)[C@H](C)CN([C@@H](C)CO)S2(=O)=O | 8.84% (inactive)
C[C@@H]1CCCCO[C@H](CN(C)Cc2ccc(Cl)c(Cl)c2)[C@@H](C)CN([C@@H](C)CO)C(=O)c2cc(NC(=O)Nc3ccccc3)ccc2O1 | 6.62% (inactive)
C[C@H]1CN([C@@H](C)CO)C(=O)Cc2cc(NC(=O)NC3CCCCC3)ccc2O[C@@H]1CN(C)Cc1ccc(-c2ccccc2)cc1 | 6.31% (inactive)
C[C@H](CO)N1C[C@H](C)[C@@H](CN(C)C(=O)c2ccc3c(c2)OCO3)Oc2cc(C#Cc3ccccc3F)ccc2S1(=O)=O | 16% (inactive)
C[C@H](CO)N1C[C@H](C)[C@@H](CN(C)S(=O)(=O)c2ccc(-c3ccccc3)cc2)OCc2cn(nn2)CCCC1=O | -17.9% (inactive)
C[C@@H]1CN([C@H](C)CO)C(=O)c2cc(NC(=O)Nc3ccc(F)cc3)ccc2O[C@@H](C)CCCCO[C@H]1CN(C)Cc1ccc(C(F)(F)F)cc1 | -25.6% (inactive)
C[C@@H]1CN([C@@H](C)CO)C(=O)Cc2cc(NC(=O)CCCCCC(=O)Nc3ccccc3N)ccc2O[C@@H]1CN(C)Cc1ccc(C(F)(F)F)cc1 | -7.18% (inactive)
C[C@@H]1CN([C@H](C)CO)C(=O)c2cc(NC(=O)Nc3ccc(F)cc3)ccc2O[C@@H](C)CCCCO[C@@H]1CN(C)Cc1ccc(C(F)(F)F)cc1 | -30.5% (inactive)
C[C@@H]1CN([C@H](C)CO)C(=O)c2cc(NC(=O)Nc3ccccc3)ccc2O[C@@H](C)CCCCO[C@@H]1CN(C)Cc1ccc(Cl)c(Cl)c1 | -21.5% (inactive)
O=C(Nc1ccc(F)cc1)N1CC(=O)N2[C@@H](CO)[C@H](c3ccc(-c4ccc(F)cc4)cc3)[C@@H]2C1 | -76.6% (inactive)
C[C@@H]1CN([C@H](C)CO)C(=O)c2cc(NS(=O)(=O)c3ccc(F)cc3)ccc2O[C@@H](C)CCCCO[C@@H]1CN(C)Cc1ccccc1 | -20.6% (inactive)
